PubChem BioAssay
Records with an inconclusive call do not appear. Calls of active or inactive are those of the source. Unless noted, no stated cut-off is given here; in the data, active means inhibition above about 30%; inactive means the rest.

Assays:
[1] = reducers of endogenous Her2 protein level, primary screen, SKBR3 breast tumor cells, AlphaScreen, ATP viability (AID 461;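 active means Her2 level under about 52% in both replicate screens, with viability over 70% of control, limit read from the data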;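 on Her2 level: lower value means less Her2 protein in the cells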;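 on viability: percent of carrier control wells set as 100% viability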); conditions: 18-24 h, measured here: SKBR3 viability, ATP luminescence, at 10 µM
[2] = target: Receptor tyrosine-protein kinase erbB-2 (Homo sapiens) (UniProt P04626); test: as above; conditions: 18-24 h, at 10 µM, stronger effect = lower value
Chain of Receptor tyrosine-protein kinase erbB-2 (Homo sapiens) (P04626 whole entry, looked up): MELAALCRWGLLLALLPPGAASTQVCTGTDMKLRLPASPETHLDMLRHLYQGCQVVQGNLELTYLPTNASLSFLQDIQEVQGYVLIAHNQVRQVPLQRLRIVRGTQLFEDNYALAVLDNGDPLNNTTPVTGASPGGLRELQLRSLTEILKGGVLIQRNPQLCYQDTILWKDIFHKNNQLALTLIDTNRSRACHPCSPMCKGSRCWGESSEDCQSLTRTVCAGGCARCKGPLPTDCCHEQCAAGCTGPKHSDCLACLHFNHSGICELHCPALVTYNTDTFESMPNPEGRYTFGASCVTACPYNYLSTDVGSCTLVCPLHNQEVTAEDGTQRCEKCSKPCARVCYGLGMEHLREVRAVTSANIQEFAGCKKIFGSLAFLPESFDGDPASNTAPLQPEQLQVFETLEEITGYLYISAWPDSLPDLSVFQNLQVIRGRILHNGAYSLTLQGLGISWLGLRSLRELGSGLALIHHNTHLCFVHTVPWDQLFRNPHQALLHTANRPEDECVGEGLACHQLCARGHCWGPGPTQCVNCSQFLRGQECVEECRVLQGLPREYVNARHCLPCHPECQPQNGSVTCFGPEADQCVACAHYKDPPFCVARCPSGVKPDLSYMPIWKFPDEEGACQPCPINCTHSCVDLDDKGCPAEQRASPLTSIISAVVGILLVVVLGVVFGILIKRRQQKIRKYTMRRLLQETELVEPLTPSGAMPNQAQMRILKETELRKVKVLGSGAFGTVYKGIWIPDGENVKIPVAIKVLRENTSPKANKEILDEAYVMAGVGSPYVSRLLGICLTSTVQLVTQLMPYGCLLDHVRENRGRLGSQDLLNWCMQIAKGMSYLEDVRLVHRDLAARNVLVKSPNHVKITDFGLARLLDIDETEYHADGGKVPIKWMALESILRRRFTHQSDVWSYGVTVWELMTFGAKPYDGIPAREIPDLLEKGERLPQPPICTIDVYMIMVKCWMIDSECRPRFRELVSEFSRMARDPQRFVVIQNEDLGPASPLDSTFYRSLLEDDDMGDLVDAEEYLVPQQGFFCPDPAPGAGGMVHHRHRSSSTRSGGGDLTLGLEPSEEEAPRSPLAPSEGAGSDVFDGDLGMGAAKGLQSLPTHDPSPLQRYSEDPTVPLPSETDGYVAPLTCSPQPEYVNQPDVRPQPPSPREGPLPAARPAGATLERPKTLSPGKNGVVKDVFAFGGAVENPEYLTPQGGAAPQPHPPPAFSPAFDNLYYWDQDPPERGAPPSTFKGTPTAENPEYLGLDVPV

[3] = SK-BR-3 cell growth inhibitors, pilot screen, 24 h, human (AID 572;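 active means viability at or below 10% of carrier control in both of two separate runs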;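 further: compound exposure lasted between 18 and 24 h rather than exactly 24 h; 100% = carrier-treated control wells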); conditions: SK-BR-3 viability, CellTiter-Glo luminescence, at 10 µM, stronger effect = lower value
[4] = growth inhibitors of H69AR lung tumor, primary screen, human, duplicate replicates (AID 580;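 active means viability at or under a set limit in both replicates, limit being median viability minus 3 SD, cut at about 48% in these data, passing the limit was not always enough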;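 further: 100% = mean luminescence of untreated wells and 0% = no signal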); conditions: H69AR lung tumor cells viability, ATP luminescence, 72 h; at 10 µM; stronger effect = lower value
[5] = reversal of MRP1-mediated doxorubicin resistance, pilot screen, H69AR cells, doxorubicin co-treatment (AID 601;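 active means viability loss from added drug above about 55%, and viability with drug at most 40%, in both replicates, limit read from the data, passing the limit was not always enough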); conditions: CellTiter-Glo, 72 h, at 10 µM; for differential viability (reversal): stronger effect = higher value
[6] = 384-well plate pilot, post-Golgi transport modulator project, inhibition of yeast transport mutant growth (AID 636; in the data active means inhibition above about 31%); conditions: absorbance 615 nm, about 18 h, stronger effect = higher value
[7] = growth suppression of yeast trafficking mutant, preliminary HTS, modulators of trafficking downstream of Golgi apparatus project, 1536-format plate, OD 615 nm (AID 637); conditions: yeast transport mutant growth, absorbance 615 nm, 18 h; stronger effect = higher value
[8] = OD615 S. cerevisiae growth inhibition, permissive medium, pilot counter-assay, permissive growth control for S. cerevisiae lifespan shortening project (AID 705;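 active means growth inhibition above 25% in both replicates, a cutoff set 3 SD above the mean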); conditions: OD615, 24 h, at 10 µM, stronger effect = higher value
[9] = Restrictive medium S. cerevisiae growth inhibition, OD615, pilot screen of yeast lifespan reduction project, restrictive growth control (AID 706;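 active means growth inhibition above a set limit, 3 SD over mean compound inhibition, in both replicates, cut at about 43% in these data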;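 further: modified DeaD lifespan yeast strain shifted to restrictive glucose medium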); conditions: OD615, 48 h, at 10 µM, stronger effect = higher value
[10] = viability gain of MRP-1-high H69AR cells under doxorubicin, pilot screen, MRP-1 activator project, CellTiter-Glo, duplicate (AID 807;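 active means viability increase at or above a cutoff of the median across tested compounds plus 3 SD, cut at about 8.5% in these data, passing the limit was not always enough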;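 further: compound pretreatment 18-22 h then 72 h combined with doxorubicin; 0% = doxorubicin alone and 100% = vehicle without doxorubicin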); conditions: H69AR viability with doxorubicin, CellTiter-Glo luminescence; at 10 µM; stronger effect = higher value
[11] = growth suppression of beta-catenin knockout HCT116, pilot screen, human colon tumor cells (AID 823;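 active means cell viability at or below a set limit in both duplicate runs, the limit being the all-compound median minus 4 SD, cut at about 23% in these data, passing the limit was not always enough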;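 further: 0% = wells killed by 20 µM Hyamine and 100% = untreated DMSO cell wells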); conditions: CellTiter-Glo, 60 h, at 10 µM, stronger effect = lower value
[12] = growth suppression of PTEN-deleted HCT116, pilot screen, cell-based, HCT116 clonal line, CellTiter-Glo (AID 824;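 active means viability at or below 27.92% in each of two runs, the all-compound median minus 4 SD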;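 further: 0% = 20 µM Hyamine control and 100% = vehicle cell control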); conditions: 60 h, at 10 µM, stronger effect = lower value
[13] = inhibitors of the yeast RAM network, pilot screen, dse1pr::URA3 reporter, 5-FOA selection (AID 869;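 active means inhibition over a set limit, the all-compound mean plus 3 SD, in both replicate runs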;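 further: 0% = DMSO wells with no growth and 100% = 10 µM 1-NA-PP1 with full growth; RAM network block rescues cells from 5-FOA so hits raise OD615 growth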); conditions: S. cerevisiae dse1pr::URA3 5-FOA growth, OD615, 2 d; at 10 µM; stronger effect = higher value; strain carries analog-sensitive mutant Cbk1 kinase
[14] = HUVEC growth inhibition – cell-based, human, primary screen (AID 575;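 active means viability at or below 30% in both replicate assays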;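 further: 100% = median of untreated cell wells with 0.1% DMSO on each plate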); conditions: HUVEC proliferation, CellTiter-Glo luminescence, 72 h; at 10 µM; stronger effect = lower value
[15] = H69AR cells + 2 uM doxorubicin, measured here: viability with 2 uM doxorubicin, stronger effect = lower value
[16] = H69AR cells, compound alone cytotoxicity

Row | SMILES | viability [1] | Her2 level [2] | viability [3] | viability [4] | differential viability (reversal) ([5]; H69AR cells + 2 uM doxorubicin) | viability [5, 15] | viability [5, 16] | inhibition [6] | inhibition [7] | growth inhibition [8] | growth inhibition [9] | viability increase [10] | viability [11] | viability [12] | inhibition [13] | viability [14]
1 | COc1ccc(-c2cc3c(=O)n(CC(=O)NC4CCN(Cc5ccccc5)CC4)ncn3n2)cc1 | 75% | 103% (inactive) | 75% (inactive) | 74.2% (inactive) | -0.715% (inactive) | 75% | 74.2% | -5.66% (inactive) | -0.83% (inactive) |  |  |  |  |  |  | 
2 | O=C(NC1CCCc2ccccc21)C1CCN(c2nnc(-n3cccc3)s2)CC1 (stereo unspecified) | 84.5% | 94.5% (inactive) | 84.5% (inactive) | 97.3% (inactive) | 6.74% (inactive) | 90.6% | 97.3% | 1.41% (inactive) | -2% (inactive) | -1.88% (inactive) | -6.53% (inactive) | -4.06% (inactive) | 89.5% (inactive) | 85% (inactive) | 1.14% (inactive) | 
3 | CC(=O)Nc1ccc(S(=O)(=O)N(C2=NCC(C)S2)c2ccccc2)cc1 (stereo unspecified) |  |  | 85% (inactive) | 91.7% (inactive) | 1.89% (inactive) | 89.8% | 91.7% | -2.47% (inactive) | -4.35% (inactive) |  |  |  |  |  |  | 80.3% (inactive)
4 | O=C(NCc1cccnc1)/C(=N\O)c1ccccc1 |  |  | 73% (inactive) | 98.8% (inactive) | 13.2% (inactive) | 85.6% | 98.8% | -6.08% (inactive) | -3.82% (inactive) |  |  |  |  |  |  | 111% (inactive)
5 | OC(CCN1CCCCC1)(c1ccccc1)c1ccccc1 |  |  | 95% (inactive) | 84.1% (inactive) | 0.38% (inactive) | 83.7% | 84.1% | -2.21% (inactive) | 0% (inactive) |  |  |  |  |  |  | 92.7% (inactive)
6 | CCOC(=O)C1CCN(C(=O)COc2ccc(S(=O)(=O)NC(C)C)cc2Cl)CC1 |  |  | 99.5% (inactive) | 90.4% (inactive) | -15.3% (inactive) | 106% | 90.4% | 0.66% (inactive) | 24.5% (inactive) |  |  |  |  |  |  | 100% (inactive)
7 | COC(=O)Cn1cnc2sc(C)c(S(=O)(=O)N3CCC(C)CC3)c2c1=O |  |  | 85% (inactive) | 91.3% (inactive) | -5.84% (inactive) | 97.1% | 91.3% | -1.64% (inactive) | -0.91% (inactive) |  |  |  |  |  |  | 98.4% (inactive)
8 | CCN(CC)CCN1C(=O)C(=O)/C(=C(/O)c2ccc(OC(C)C)cc2)C1c1ccncc1 (stereo unspecified) |  |  | 133% (inactive) | 91.1% (inactive) | 6.59% (inactive) | 84.5% | 91.1% | -6.76% (inactive) | 3.09% (inactive) |  |  |  |  |  |  | 112% (inactive)
9 | O=C(NCCCN1CCCC1=O)c1cccnc1 |  |  | 135% (inactive) | 89.2% (inactive) | 0.48% (inactive) | 88.7% | 89.2% | -4.25% (inactive) | 3.09% (inactive) |  |  |  |  |  |  | 113% (inactive)
10 | Cc1cc(NC(=O)CSc2nc(CCC3CCCC3)nc3ccccc23)no1 |  |  | 92% (inactive) | 22.3% (active) | -1.14% (inactive) | 23.4% | 22.3% | -2.86% (inactive) | -5.08% (inactive) |  |  |  |  |  |  | 92.2% (inactive)
11 | COc1ccc(CN(C2CCCC2)S(=O)(=O)c2ccc(-n3cnnn3)cc2)cc1OC |  |  | 71% (inactive) | 81.6% (inactive) | -14% (inactive) | 95.6% | 81.6% | -7.12% (inactive) | 0.81% (inactive) |  |  |  |  |  |  | 80.5% (inactive)
12 | COc1nc(-c2ccc(Cl)cc2)ccc1-c1noc(-c2ccncc2)n1 |  |  | 109% (inactive) | 82.4% (inactive) | 1.99% (inactive) | 80.4% | 82.4% | -6.99% (inactive) | -7.64% (inactive) |  |  |  |  |  |  | 103% (inactive)
13 | CCc1nnc(NC(=O)C2Cc3ccccc3CN2S(=O)(=O)c2cccs2)s1 (stereo unspecified) |  |  | 109% (inactive) | 68.1% (inactive) | -16.4% (inactive) | 84.5% | 68.1% | -2.34% (inactive) | -3.28% (inactive) |  |  |  |  |  |  | 89% (inactive)
14 | O=C(c1ccc(F)cc1)C1CCN(CCn2c(=O)[nH]c3ccccc3c2=O)CC1 |  |  | 94% (inactive) | 96.2% (inactive) | 1.93% (inactive) | 94.3% | 96.2% | -2.73% (inactive) | 1.33% (inactive) |  |  |  |  |  |  | 89.5% (inactive)
15 | O=C(O)c1cc2cc(F)ccc2[nH]1 |  |  | 110% (inactive) | 94.5% (inactive) | -17.1% (inactive) | 112% | 94.5% | -1.82% (inactive) | -4.67% (inactive) |  |  |  |  |  |  | 78.4% (inactive)
16 | CCOCCCNC(=O)C1CC(=O)N(C2CCCC2)C1 (stereo unspecified) |  |  | 98% (inactive) | 94.6% (inactive) | 4.13% (inactive) | 90.5% | 94.6% | -0.91% (inactive) | 1.15% (inactive) |  |  |  |  |  |  | 97.7% (inactive)
